Assay results from PubChem BioAssay (NCATS).
Inconclusive results are not listed. Activity calls are given as the source filed them. The call rests on the fitted dose curve; in most records, active means well fitted cell-killing curve with a large enough effect; inconclusive means small, poorly fitted or top-dose-only effect, or effect the other way; inactive means no such curve, though single readings can be large or run the other way.

Assay: Quantitative High-Throughput drug screen in 47 multiple myeloma cell lines against the NCATS MIPE library collection: Karpas25_ECACC cell viability assay (AID 1918968; further: nearly all actives have a fitted effect of over 35% in size)
Details: Karpas25 myeloma viability, CellTiter-Glo ATP, 48 h; series mostly up to 45.8 µM
Method in brief: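 CellTiter-Glo luminescence (ATP) after 48 h compound exposure, 37C/5% CO2; 500 cells/well; MIPE 4.0 approved/investigational drugs pinned in; DMSO = 100%, media only = 0% viability.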
Potency means the concentration at half of the fitted maximal effect.

| SMILES | Potency |
| --- | --- |
| COc1cc2c(cc1OC)[C@@H]1Cc3ccc(OC)c(OC)c3CN1CC2 | 16.6 µM (active) |
| CNc1nc(-c2ccc3c(N)n[nH]c3c2)cc(N2C[C@@H](C(=O)NC3CCCCC3)CC[C@@H]2C)n1 | 2.09 µM (active) |
| Cc1cnc(CNC(=O)c2c(=O)c3ccc(N4CCCN(C)CC4)nc3n3c2sc2ccccc23)cn1 | inactive |
| CC1CNc2c(cccc2S(=O)(=O)N[C@@H](CCCN=C(N)N)C(=O)N2CC[C@@H](C)C[C@@H]2C(=O)O)C1 (some centres undefined) | inactive |
| O=C(O)c1ccc(O)c2ncc(N3CCOCC3)cc12 | 18.7 µM (active) |
| CNC(=O)[C@H](Cc1ccccc1)NC(=O)[C@H](CC(C)C)[C@H](CSc1cccs1)C(=O)NO | 16.6 µM (active) |
| CNC(=O)c1ccc2c(C(=Nc3cccc(CN(C)C)c3)c3ccccc3)c(O)[nH]c2c1 | 13.2 µM (active) |
| COc1cc2c(cc1Cc1cccc(Cl)c1F)c(=O)c(C(=O)O)cn2[C@H](CO)C(C)C | 14.8 µM (active) |
| CCOC(=O)c1c(CSc2ccccc2)n(C)c2cc(Br)c(O)c(CN(C)C)c12 | 16.6 µM (active) |
| CCC(=C(c1ccc(O)cc1)c1ccc(OCCNC)cc1)c1ccccc1 | 18.7 µM (active) |
| CCn1c(-c2nonc2N)nc2cncc(CNC3CCNCC3)c21 | 8.33 µM (active) |
| Nc1nc(Cl)nc2c1ncn2[C@@H]1O[C@H](CO)[C@@H](O)[C@H]1F | 0.526 µM (active) |
| CCC[C@H](N[C@@H](C)C(=O)N1[C@@H]2CCCC[C@H]2C[C@H]1C(=O)O)C(=O)OCC | inactive |
| Cc1cc(C(C)Nc2ccccc2)c2nc(N3CCOCC3)cc(=O)n2c1 (centres undefined) | 4.18 µM (active) |
